From PubChem BioAssay (EPA / NIEHS)
Active and inactive are the calls of the source. Rule for the calls: active = hit-call score of the fitted dose curve at least 0.9, where 1 is the maximum; inactive = score below 0.9.

Legend:
Settings in all cases: mRNA level, 48 h; actives raise or lower the signal
[1] = read-out: Cyclin D2 (CCND2), CCND2 (gene 894); assay: LTEA_HepaRG_CCND2: Life Technologies and Expression Analysis (LTEA) Assay for Cyclin D2 (CCND2) using HepaRG (AID 2283449);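 note: CCND2 transcript measured by TaqMan qRT-PCR and normalised to three housekeeping genes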
Summary of the method: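 HepaRG, 48 h dosing, 8-pt half-log curve from 100 uM, 0.5% DMSO; duplicate wells. Readout: CCND2 transcript by microfluidic qRT-PCR, housekeeping-normalised; bidirectional fit vs DMSO baseline.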

[2] = read-out: Cyclin Dependent Kinase Inhibitor 1A (CDKN1A), CDKN1A (gene 1026); assay: LTEA_HepaRG_CDKN1A: Life Technologies and Expression Analysis (LTEA) Assay for Cyclin Dependent Kinase Inhibitor 1A (CDKN1A) using HepaRG (AID 2283450)
Summary of the method: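 Expression quantified by Fluidigm qRT-PCR with ACTB, GAPDH and POLR2A normalization, fitted bidirectionally against 0.5% DMSO. Cells: HepaRG, plated 48 h then treated 48 h in serum-free induction medium, top concentration 100 uM with half-log dilutions.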

[3] = read-out: Cyclin D1 (CCND1), CCND1 (gene 595); assay: LTEA_HepaRG_CCND1: Life Technologies and Expression Analysis (LTEA) Assay for Cyclin D1 (CCND1) using HepaRG (AID 2283451);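 for AC50: differentiated human HepaRG liver cells in serum-free induction medium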
Summary of the method: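 Expression of CCND1 was quantified by qRT-PCR on Fluidigm arrays using ACTB, GAPDH and POLR2A as reference genes. HepaRG cultures, plated 48 h beforehand, were dosed for 48 h at up to 100 uM (half-log, 8 points) in 0.5% DMSO.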

[4] = read-out: catalase (CAT), CAT (gene 847); assay: LTEA_HepaRG_CAT: Life Technologies and Expression Analysis (LTEA) Assay for catalase (CAT) using HepaRG (AID 2283452)
Summary of the method: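 HepaRG cells in serum-free induction medium, 0.5% DMSO vehicle, exposed 48 h in duplicate over 8 half-log concentrations from 100 uM. CAT mRNA measured by qRT-PCR, normalized to ACTB, GAPDH, POLR2A; bidirectional fit versus DMSO.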

[5] = read-out: CFLAR gene, CFLAR (gene 8837); assay: LTEA_HepaRG_CFLAR: Life Technologies and Expression Analysis (LTEA) Assay for CFLAR gene using HepaRG (AID 2283455)
Summary of the method: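 qRT-PCR read-out (Fluidigm/TaqMan) of CFLAR mRNA, normalized to three housekeeping genes, in differentiated human HepaRG cells after 48 h chemical exposure; 8-point half-log series from 100 uM in 0.5% DMSO; bidirectional curve fitting versus DMSO.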

[6] = read-out: Forkhead box O1 (FOXO1), FOXO1 (gene 2308); assay: LTEA_HepaRG_FOXO1: Life Technologies and Expression Analysis (LTEA) Assay for Forkhead box O1 (FOXO1) using HepaRG (AID 2283456)
Summary of the method: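 HepaRG, 48 h exposure, 8-pt half-log series from 100 uM in 0.5% DMSO, duplicates; Fluidigm qRT-PCR mRNA, housekeeping-normalised; bidirectional fit vs DMSO baseline.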

[7] = read-out: growth arrest and DNA damage 45 (GADD45A), GADD45A (gene 1647); assay: LTEA_HepaRG_GADD45A: Life Technologies and Expression Analysis (LTEA) Assay for growth arrest and DNA damage 45 (GADD45A) using HepaRG (AID 2283458)
Summary of the method: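 GADD45A expression was measured by TaqMan qRT-PCR against three housekeeping genes (ACTB, GAPDH, POLR2A) after 48 h treatment of HepaRG cells. Eight-point half-log series up to 100 uM in 0.5% DMSO, run in duplicate.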

[8] = read-out: Forkhead box O3 (FOXO3), FOXO3 (gene 2309); assay: LTEA_HepaRG_FOXO3: Life Technologies and Expression Analysis (LTEA) Assay for Forkhead box O3 (FOXO3) using HepaRG (AID 2283459)
Summary of the method: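 qRT-PCR readout of FOXO3 transcript, normalized to three housekeeping genes (ACTB, GAPDH, POLR2A); gain or loss fitted against 0.5% DMSO vehicle. HepaRG cells, 48 h chemical exposure, 8-point half-log series, top 100 uM.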

[9] = read-out: ABC Transporter (ABCB1), ABCB1 (gene 5243); assay: LTEA_HepaRG_ABCB1: Life Technologies and Expression Analysis (LTEA) Assay for ABC Transporter (ABCB1) using HepaRG (AID 2283460)
Summary of the method: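 HepaRG, 48 h exposure, 8-pt half-log series from 100 uM, 0.5% DMSO vehicle, duplicates. Readout: ABCB1 transcript by Fluidigm TaqMan qRT-PCR, housekeeping-normalized; bidirectional curve fit vs DMSO baseline.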

[10] = read-out: growth arrest and DNA damage 45 (GADD45B), GADD45B (gene 4616); assay: LTEA_HepaRG_GADD45B: Life Technologies and Expression Analysis (LTEA) Assay for growth arrest and DNA damage 45 (GADD45B) using HepaRG (AID 2283461)
Summary of the method: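 Transcript level quantified by Fluidigm TaqMan qRT-PCR with three housekeeping genes for normalization, analyzed for up- or down-regulation against 0.5% DMSO. HepaRG cultures dosed 48 h at eight half-log concentrations up to 100 uM, duplicates.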

[11] = read-out: ABC Transporter (ABCC3), ABCC3 (gene 8714); assay: LTEA_HepaRG_ABCC3: Life Technologies and Expression Analysis (LTEA) Assay for ABC Transporter (ABCC3) using HepaRG (AID 2283462)
Summary of the method: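 Transcript level by TaqMan qRT-PCR, normalised to three housekeeping genes, fitted in both directions relative to vehicle. Chemicals tested in duplicate at eight half-log concentrations up to 100 uM for 48 h on HepaRG cells (0.5% DMSO).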

[12] = read-out: ABC Transporter (ABCB11), ABCB11 (gene 8647); assay: LTEA_HepaRG_ABCB11: Life Technologies and Expression Analysis (LTEA) Assay for ABC Transporter (ABCB11) using HepaRG (AID 2283463)
Summary of the method: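 HepaRG, 48 h exposure, 8-pt half-log CRC top 100 uM, 0.5% DMSO vehicle, duplicates. Readout: TaqMan qRT-PCR of ABCB11 mRNA, housekeeping-normalized (ACTB/GAPDH/POLR2A). Bidirectional fit vs DMSO baseline.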

[13] = read-out: ABC Transporter (ABCC2), ABCC2 (gene 1244); assay: LTEA_HepaRG_ABCC2: Life Technologies and Expression Analysis (LTEA) Assay for ABC Transporter (ABCC2) using HepaRG (AID 2283464)
Summary of the method: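 Endpoint is ABCC2 transcript level from qRT-PCR, normalized to three housekeeping genes and fitted bidirectionally relative to DMSO. Human HepaRG cells received test chemical for 48 h at up to 100 uM (8 points, half-log steps, 0.5% DMSO), duplicate wells.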

[14] = read-out: Broad substrate specificity ATP-binding cassette transporter ABCG2 (Homo sapiens) (UniProt Q9UNQ0); assay: LTEA_HepaRG_ABCG2: Life Technologies and Expression Analysis (LTEA) Assay for ABC Transporter (ABCG2) using HepaRG (AID 2283465)
Summary of the method: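 HepaRG, 48 h exposure, 8-pt half-log series from 100 uM, 0.5% DMSO vehicle, duplicates. Readout: ABCG2 transcript by qRT-PCR (Fluidigm array), housekeeping-normalized; bidirectional curve fit relative to DMSO baseline.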

[15] = read-out: ATP-citrate lyase (ACLY), ACLY (gene 47); assay: LTEA_HepaRG_ACLY: Life Technologies and Expression Analysis (LTEA) Assay for ATP-citrate lyase (ACLY) using HepaRG (AID 2283466)
Summary of the method: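 qRT-PCR readout of ACLY transcript after 48 h chemical treatment of HepaRG cells; expression normalized to three housekeeping genes. Eight-point half-log series, highest 100 uM, 0.5% DMSO vehicle. Gain or loss fitted against DMSO baseline.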

[16] = read-out: Peroxisomal acyl-coenzyme A oxidase 1 (ACOX1) gene, ACOX1 (gene 51); assay: LTEA_HepaRG_ACOX1: Life Technologies and Expression Analysis (LTEA) Assay for Peroxisomal acyl-coenzyme A oxidase 1 (ACOX1) gene using HepaRG (AID 2283467)
Summary of the method: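 HepaRG, 48 h chemical exposure, 8-pt half-log series from 100 uM top, 0.5% DMSO vehicle, duplicates. Readout: ACOX1 mRNA by Fluidigm qRT-PCR, housekeeping-normalized; bidirectional fit vs DMSO baseline.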

[17] = read-out: Alkaline Phosphatase, Placental (ALPP) gene, ALPP (gene 250); assay: LTEA_HepaRG_ALPP: Life Technologies and Expression Analysis (LTEA) Assay for Alkaline Phosphatase, Placental (ALPP) gene using HepaRG (AID 2283468);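 note: differentiated human HepaRG liver cells in serum-free induction medium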
Summary of the method: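 ALPP transcript level, measured by qRT-PCR and normalized to three housekeeping genes (ACTB, GAPDH, POLR2A), after 48 h dosing of differentiated HepaRG in serum-free induction medium. Top concentration 100 uM with half-log dilutions (8 points, 0.5% DMSO, duplicates); bidirectional fitting relative to DMSO.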

Measured: AC50

Sequence of Broad substrate specificity ATP-binding cassette transporter ABCG2 (Homo sapiens) (Q9UNQ0 whole entry, looked up): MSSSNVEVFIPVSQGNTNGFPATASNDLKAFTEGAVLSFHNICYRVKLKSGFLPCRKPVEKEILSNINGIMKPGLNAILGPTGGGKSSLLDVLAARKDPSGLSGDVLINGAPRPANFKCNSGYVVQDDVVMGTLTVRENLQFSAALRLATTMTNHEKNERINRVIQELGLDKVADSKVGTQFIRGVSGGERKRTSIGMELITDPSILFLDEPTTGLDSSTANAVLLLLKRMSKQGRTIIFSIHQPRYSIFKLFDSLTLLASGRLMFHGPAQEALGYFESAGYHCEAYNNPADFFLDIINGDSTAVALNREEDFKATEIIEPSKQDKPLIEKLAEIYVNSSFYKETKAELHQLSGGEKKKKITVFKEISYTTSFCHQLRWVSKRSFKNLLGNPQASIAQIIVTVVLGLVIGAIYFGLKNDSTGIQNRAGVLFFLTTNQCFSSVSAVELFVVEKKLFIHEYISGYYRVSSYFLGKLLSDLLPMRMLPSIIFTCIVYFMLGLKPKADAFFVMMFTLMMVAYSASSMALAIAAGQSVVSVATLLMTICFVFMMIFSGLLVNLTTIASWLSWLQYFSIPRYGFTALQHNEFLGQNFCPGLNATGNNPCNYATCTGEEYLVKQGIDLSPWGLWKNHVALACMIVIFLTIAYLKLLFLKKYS

O=C(Nc1ccccc1)Nc1ccnc(Cl)c1
active: [2] 50 µM | [3] 40.9 µM | [4] 65.3 µM | [7] 70.7 µM | [8] 25.3 µM | [9] 84.3 µM | [11] 85.7 µM | [12] 26.5 µM | [13] 89.9 µM | [14] 83.9 µM | [15] 80.4 µM | [16] 73.7 µM | [17] 3.48 µM
inactive: [1] | [5] | [6] | [10]

COc1ccc(C(c2ccc(OC)cc2)C(Cl)(Cl)Cl)cc1
active: [4] 89.1 µM | [10] 61.8 µM | [11] 77 µM | [12] 86.7 µM | [13] 14.1 µM
inactive: [2] | [3] | [5] | [6] | [7] | [8] | [9] | [14] | [15] | [16]
